This note sets out measurements from PubChem BioAssay AID1851 (National Center for Advancing Translational Sciences (NCATS), 2009).

For orientation: AC50 means the concentration at which the activity in the assay is half-maximal.

“And” between values parts separate entries of the source, which are not always exact repeats. Equal entries are not always repeated. In all, about 16,000 compounds went through this assay and about 4,000 (25%) were called active. Inconclusive results (about 26%) are left out. Calls follow the shape of the dose curve; as a rule, active = well fitted curve in the direction sought with a large enough effect; inconclusive = small, poorly fitted or top-dose-only effect, or effect the other way; inactive = no such curve, though single readings can be large or run the other way. A selection follows.
% is scaled to controls: 0 for no effect and ±100 for the full control effect.

The assay deals with Cytochrome P450 2C9 (Homo sapiens) (UniProt P11712). Put plainly: Cytochrome panel assay with activity outcomes. The following applies: recombinant CYP, pro-luciferin dealkylation, luminescence, p450-cyp2c9; series mostly up to 57.1 µM.
Chain of Cytochrome P450 2C9 (Homo sapiens) (P11712 whole entry, looked up): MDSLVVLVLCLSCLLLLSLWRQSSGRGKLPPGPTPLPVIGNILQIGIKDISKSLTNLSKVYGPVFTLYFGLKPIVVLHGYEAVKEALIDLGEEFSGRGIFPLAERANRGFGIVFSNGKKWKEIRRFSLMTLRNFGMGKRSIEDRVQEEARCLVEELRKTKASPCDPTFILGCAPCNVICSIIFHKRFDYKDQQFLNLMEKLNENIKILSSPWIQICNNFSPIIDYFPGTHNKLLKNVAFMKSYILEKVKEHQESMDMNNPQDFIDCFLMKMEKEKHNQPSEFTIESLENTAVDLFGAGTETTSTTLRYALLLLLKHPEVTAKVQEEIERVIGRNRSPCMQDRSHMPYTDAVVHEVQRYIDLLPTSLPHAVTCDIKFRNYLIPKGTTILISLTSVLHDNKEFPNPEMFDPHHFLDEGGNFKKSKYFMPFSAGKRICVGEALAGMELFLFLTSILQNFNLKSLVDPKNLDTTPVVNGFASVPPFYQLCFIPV
In the case of `COc1cc(C)cc2c(-c3c(O)cc(O)c4c3C[C@H](C)N[C@@H]4C)cc(-c3cc(-c4c(O)cc(O)c5c4C[C@H](C)N[C@@H]5C)c4cc(C)cc(OC)c4c3O)c(O)c12`, the activity, negative = inhibition was -22.5% [at 11.4 µM] (inactive).

For the compound `COc1ccc(S(=O)(=O)Nc2ccc(S(=O)(=O)N3CCCCC3)cc2)cc1C`, the AC50 is 0.355 µM (active).

For the compound `COc1c(C)c2c(c(O)c1C/C=C(\C)CCC(=O)O)C(=O)OC2`, the AC50 result was “inactive”.

On to `Cc1oncc1C(=O)Nc1ccc(C(F)(F)F)cc1`, for which the AC50 result was “inactive”.

Consider `Cc1cc(C2CCCCC2)n(O)c(=O)c1`, for which the AC50 result is “inactive”.

On to `Cc1sc(NC(=O)C2CCCCC2C(=O)O)c(C(N)=O)c1C` (stereo unspecified), for which the AC50 entry is “inactive”.

`c1ccc2c(N3CCNCC3)nc(-c3ccc4c(c3)OCO4)nc2c1`: the activity, negative = inhibition is 12.6% [at 2.29 µM] (inactive).

Turning to `Cn1c(=O)c2[nH]c(C3CCCC3)nc2n(C)c1=O`, the AC50 entry was “inactive”.

For the compound `CN1[C@@H](CC(=O)c2ccccc2)CCC[C@@H]1C[C@@H](O)c1ccccc1`, the AC50 result is “inactive”.

As to `COc1ccc2oc(=O)c(NC(=O)C3CCCCC3)cc2c1`, the AC50 result is “inactive”.

`O=c1c(-c2ccccc2)nc2cnc(Oc3cccc(Cl)c3)nc2n1C1CC1`: the AC50 is 0.251 µM (active).

For `C=CCNCCOCCOc1ccc(C)cc1[N+](=O)[O-]`, the AC50 entry was “inactive”.

Regarding `CCOC(=O)c1cc2c(=O)n3ccccc3nc2n(CCCOC)c1=NC(=O)C(C)(C)C`, the AC50 is 1.58 µM (active).

With `CCCCC(=O)Nc1cc(OCC)c(NC(=O)c2ccccc2[N+](=O)[O-])cc1OCC`, the AC50 result was “inactive”.

With `CC(C)[C@H](N)c1nnc(SCc2ccc(Cl)cc2)o1`, the AC50 is 1.78 µM (active).

Regarding `CCS(=O)(=O)N1CCC(C(=O)NCCCOC)CC1`, the AC50 result was “inactive”.

Consider `CS(=O)(=O)c1nc(-c2ccccc2)cc(-c2ccccc2)c1C#N`, for which the AC50 was 0.282 µM (active).

For `Cc1ccc(C)c(NC(=O)Cn2c([N+](=O)[O-])cnc2C)c1`, the AC50 entry is “inactive”.

Take `Cn1ncc2c(Cl)ncnc21`: the activity, negative = inhibition was 0.147% [at 11.4 µM] (inactive).

For `O=C1CN(c2nc(-c3ccccc3)c3cc(Br)ccc3n2)c2ccccc2N1`, the AC50 entry was “inactive”.

For the compound `Cc1ccccc1NS(=O)(=O)c1cc(C(=O)Nc2cccc(N(C)S(C)(=O)=O)c2)ccc1C`, the AC50 is 0.794 µM (active).

As for `CN(C)Cc1ccccc1-c1ccc2ncnc(NC3CCNCC3)c2c1`, the activity, negative = inhibition was 7.8% [at 2.29 µM] (inactive).

With `CC(C)(C)NS(=O)(=O)c1ccc(NC(=O)c2cc(-c3ccccc3)nc3ccccc23)cc1`, the AC50 was 6.31 µM (active).

`COCC(=O)N1CCC[C@@]2(CCN(c3ncccn3)C2)C1`: the AC50 entry is “inactive”.

`COc1ccc(CCNC(=O)C2CCN(S(=O)(=O)c3cccc4nsnc34)CC2)cc1OC`: the AC50 entry is “inactive”.

In the case of `COC(=O)c1sc2ccccc2c1-n1cccc1C(=O)C(=O)Nc1ccc(Cl)cc1`, the AC50 is 0.1 µM (active).

As to `O=C(c1ccco1)N1CCC2(CCN(Cc3ccncc3)CC2)CC1`, the AC50 is 7.94 µM (active).

Regarding `O=C(O)c1cccc(OCCO)c1`, the activity, negative = inhibition was -19% [at 11.4 µM] (inactive).

On to `Clc1ccccc1-c1nc(N/N=C/c2cccnc2)c2ccccc2n1`, for which the AC50 was 2.24 µM (active).

Take `O=C(CCCc1ccccc1)N1CCN(c2ccc([N+](=O)[O-])cc2)CC1`: the AC50 entry was “inactive”.

For the compound `S=C(S)NCCN1CCNCC1`, the activity, negative = inhibition was -16.5% [at 11.4 µM] (inactive).

With `C[C@@H]1CCCN(CP(=O)(c2ccccc2)c2ccccc2)C1`, the activity, negative = inhibition was -15.6% [at 11.4 µM] (inactive).

Turning to `Cc1ncc(CSC(=N)N)n1Cc1ccccc1`, the activity, negative = inhibition was -16.1% [at 11.4 µM] (inactive).

As to `O=C(c1cccc(F)c1)N1CCC2(CCCN(c3ccccc3)C2)CC1`, the AC50 is 10 µM (active).

On to `Cc1cccc(C(CC(=O)N2CCCC2)c2ccccc2)c1O` (stereo unspecified), for which the AC50 was 3.98 µM (active).

For `C[C@@H](c1ccccc1)N1C(=O)[C@H]2[C@H]3[C@H](O)[C@H](O)C/C(=N/OCc4ccccc4)[C@@H]3CC[C@@H]2C1=O`, the activity, negative = inhibition was -23.4% [at 11.4 µM] (inactive).

As for `CCOC(=O)c1c(O)[nH]c(=O)c(CC)c1C`, the activity, negative = inhibition was 4.97% [at 11.4 µM] (inactive).

As for `Cc1ccc(OC(=O)c2cccc(C(=O)Oc3ccc(C)cc3)n2)cc1`, the AC50 result is “inactive”.

Consider `COc1ccc(OC)c(C2N(c3cc(C)on3)C(=O)C3CCCN32)c1` (stereo unspecified), for which the AC50 result was “inactive”.

Regarding `CCOC(=O)Cn1c(-c2ccccc2)nc2ccccc2c1=O`, the AC50 is 2 µM (active).

Take `CCn1c(=O)cc(SCC(=O)N2CCN(C(=O)c3ccco3)CC2)c2ccccc21`: the AC50 entry is “inactive”.

Regarding `NC(N)=NC(N)=Nc1c(F)c(F)c(F)c(F)c1F`, the activity, negative = inhibition was 0.138% [at 11.4 µM] (inactive).

As to `O=C(O)Cc1ccc(O)c(O)c1`, the AC50 result is “inactive”.

In the case of `COC(=O)c1ccc(Oc2cc(C)nc(-n3nc(C)cc3C)n2)cc1`, the AC50 is 25.1 µM (active).

Consider `O=c1c(-c2cccc(Cl)c2)nc2cncnc2n1C1CC1`, for which the AC50 entry is “inactive”.

On to `CN(C)c1ccc(-c2nccc(NCCN3CCOCC3)n2)cc1`, for which the activity, negative = inhibition was 5.77% [at 2.29 µM] (inactive).

In the case of `COC(=O)c1ccc(CSc2nc3cc(Cl)ccc3s2)o1`, the concentration at half-maximal activity (AC50) was 3.55 µM (active).

As for `C[C@@H](N)[C@@H](C)Cc1ccccc1`, the activity, negative = inhibition is -11% [at 11.4 µM] (inactive).

As to `O=C(Nc1ccccc1)N1CCC2(CCNCC2)CC1`, the AC50 result is “inactive”.

Turning to `CCCCCN=c1ccn(Cc2ccccc2)c2ccccc12`, the AC50 is 0.316 µM (active).

Regarding `CN(C)c1ccc(-c2cc(NCc3cccnc3)ncn2)cc1`, the activity, negative = inhibition was -1.19% [at 2.29 µM] (inactive).

On to `COc1ccc(-c2cc(C(F)(F)F)nc(NCc3cccnc3)n2)cc1`, for which the AC50 is 5.62 µM (active).

For the compound `CN1CCN(c2ccncc2S(=O)(=O)N2CCN(C)CC2)CC1`, the activity, negative = inhibition is 14.6% [at 11.4 µM] (inactive).

For `COc1ccc(CN(CCC#N)C(=S)NC(=O)c2ccccc2)cc1`, the AC50 was 0.631 µM (active).

With `C=CCn1c(SCc2ccc(C(=O)Nc3ccccc3)cc2)nnc1-c1ccccc1`, the AC50 is 3.98 µM (active).

Turning to `O=C(c1cccc(F)c1)N1CCC2(CCN(Cc3cc(C(F)(F)F)cc(C(F)(F)F)c3)CC2)CC1`, the AC50 result is “inactive”.

As to `S=C(Nc1ccc2c(c1)Cc1ccccc1-2)Nc1ccc2c(c1)Cc1ccccc1-2`, the activity, negative = inhibition was 1.69% [at 11.4 µM] (inactive).

As to `O=[N+]([O-])c1ccccc1/C=N/n1c(COc2ccccc2)n[nH]c1=S`, the AC50 is 3.55 µM (active).

With `CSc1nc(Oc2ccc(=O)[nH]n2)nc(N(C)C)n1`, the AC50 result is “inactive”.

`COc1ccccc1N1CCN(CCCCNS(=O)(=O)c2cccc3c(N(C)C)cccc23)CC1`: the AC50 result was “inactive”.

`CCOc1ccc(-c2nnc3ccc(SCC(=O)NCc4ccco4)nn23)cc1`: the AC50 is 11.2 µM (active).

Regarding `Cc1cc(C)cc(N(CC(=O)NCCSc2ccccn2)S(=O)(=O)c2ccccc2)c1`, the AC50 was 0.282 µM (active).

In the case of `COC(=O)c1sc2ncccc2c1OCc1c(Cl)cccc1Cl`, the AC50 is 1.78 µM (active).

For `Cc1noc(C)c1-c1nc(Nc2ccncc2)c2ccccc2n1`, the activity, negative = inhibition is -10.8% [at 2.29 µM] (inactive).

With `O=C(Oc1oc(-c2ccco2)nc1C=Nc1ccc(Cl)cc1)c1ccco1`, the AC50 entry is “inactive”.

Take `CC1(C)N=C(N)N=C(N)N1c1cccc(OCc2cccc([N+](=O)[O-])c2)c1`: the activity, negative = inhibition was -1.87% [at 11.4 µM] (inactive).

`CCCCCc1nc2c(=O)[nH]c3ccccc3c2o1`: the AC50 result is “inactive”.

With `CN(Cc1ccco1)C(=O)C1CCC(=O)N1Cc1ccc(F)cc1` (stereo unspecified), the AC50 entry is “inactive”.

For `CCOc1ccc(N(C(C)C(=O)N/N=C(\C)c2cccc(NC(=O)c3ccccc3)c2)S(C)(=O)=O)cc1` (stereo unspecified), the AC50 was 3.98 µM (active).

Take `CCOC(=O)CCN1C(=O)[C@H]2[C@@H]3[C@H](O)[C@H](O)CC(=O)[C@H]3CC[C@H]2C1=O`: the activity, negative = inhibition is 14.8% [at 11.4 µM] (inactive) and 4.05% [at 11.4 µM] (inactive).

Turning to `Oc1ccc2ccccc2c1Cc1c(O)ccc2ccccc12`, the AC50 is 2 µM (active).

Consider `CC(C)OC(=O)c1cccc(C(=O)Oc2ccc(Br)cc2)n1`, for which the AC50 result is “inactive”.

As for `CCOC(=O)N/N=C1/C[C@@H](O)[C@@H](O)[C@@H]2[C@@H]3C(=O)N([C@@H](C)c4ccccc4)C(=O)[C@H]3CC[C@H]12`, the activity, negative = inhibition was 27.2% [at 11.4 µM] (inactive).

Take `O=c1c2ccccc2nc2n1C(CSCc1cccc(C(F)(F)F)c1)CS2` (stereo unspecified): the AC50 is 2 µM (active).

With `C[C@H](N[C@@H](C)COc1ccccc1)[C@H](O)c1ccc(O)cc1`, the AC50 result was “inactive”.

With `COc1ccc(-n2c(=O)cnc3cnc(Oc4ccccc4)nc32)cc1`, the AC50 entry is “inactive”.

For the compound `CCOC(=O)CSc1nnc(NC(=O)c2cccc(S(=O)(=O)N3CCCCCC3)c2)s1`, the AC50 is 1 µM (active).

Take `CC1CCC2(CC1)N=C(N)Nc1nc3ccccc3n12` (stereo unspecified): the AC50 entry was “inactive”.

Consider `O=C1[C@@H]2C=CC=CC2=NC(=S)N1CCN1CCC(=C(c2ccc(F)cc2)c2ccc(F)cc2)CC1`, for which the AC50 is 31.6 µM (active).

Take `CCNc1ncc2nc(-c3cc(F)cc(F)c3)c(=O)n(-c3ccccc3)c2n1`: the AC50 result is “inactive”.

For the compound `O=C(CN1CCN(c2ccc(Cl)cc2)CC1)Nc1ccc(F)c(F)c1`, the concentration at half-maximal activity (AC50) was 3.55 µM (active).

For `COC(=O)N1CCC2(CC1)CCN(c1ccccc1)CC2`, the AC50 entry was “inactive”.

`CNC(=O)[C@@H]1O[C@@H](n2cnc3c(NCc4cccc(I)c4)ncnc32)[C@H](O)[C@@H]1O`: the AC50 entry is “inactive”.

For `CCc1cc(Cl)c(OC)c(C(=O)NC[C@@H]2CCCN2CC)c1O`, the activity, negative = inhibition is 0.663% [at 25.6 µM] (inactive).

As for `Cc1c(NC(=O)Cn2ccc([N+](=O)[O-])n2)c(=O)n(-c2ccccc2)n1C`, the AC50 entry was “inactive”.

As to `CC(C)N1CCC(=NNC(=O)c2ccc(Br)o2)CC1`, the AC50 entry is “inactive”.
